Compound activity from PubChem BioAssay.
Compounds with a hit are over-represented: about 0.76% of the library has one in this group of screens.
Rv3671c protease = Rv3671c (M. tuberculosis) protease inhibition | P9WHR9 | inhibition, % at 5.96 µM | actives 0.048% (n = 320,000) | AID 2606; in the data active = inhibition above about 38%;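 also: extracellular domain of Rv3671c used as enzyme; 0% = enzyme with DMSO and 100% = no enzyme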
UGM FP inh = blocks M. tuberculosis UGM enzyme | P9WIQ1 | purified UGM, fluorescence polarization probe displacement | inhibition, % at 10 µM | actives 0.06% (n = 320,000) | AID 504406; in the data active = inhibition above about 10%, passing the limit was not always enough
Target sequence (P9WIQ1 whole entry, looked up): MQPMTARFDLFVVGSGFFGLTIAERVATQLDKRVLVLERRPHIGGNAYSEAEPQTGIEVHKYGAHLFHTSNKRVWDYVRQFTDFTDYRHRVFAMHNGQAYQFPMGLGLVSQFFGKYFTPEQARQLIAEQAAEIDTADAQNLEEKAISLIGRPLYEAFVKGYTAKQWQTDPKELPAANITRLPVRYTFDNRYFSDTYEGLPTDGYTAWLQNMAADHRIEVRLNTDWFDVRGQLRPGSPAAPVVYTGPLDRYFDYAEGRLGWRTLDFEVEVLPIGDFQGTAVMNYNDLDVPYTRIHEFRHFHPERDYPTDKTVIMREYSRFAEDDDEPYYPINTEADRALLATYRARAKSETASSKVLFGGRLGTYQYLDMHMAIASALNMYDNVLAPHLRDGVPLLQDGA
Vc quorum ag = induces V. cholerae light production without autoinducers; V. cholerae BH1578 lux reporter, luminescence, 6 h; activation, % at 18.7 µM; actives 0.16% (n = 350,000); in the data active = activation mostly above about 9.7%, no sharp cut-off
FadD28 FP inh = inhibitors of Mycobacterium tuberculosis FadD28 bisubstrate binding; FadD28 bisubstrate probe binding, fluorescence polarization; inhibition, % at 12.5 µM; actives 0.22% (n = 360,000); AID 588549; in the data active = inhibition above about 8.5%, passing the limit was not always enough
PrP 5UTR inh = inhibition of PrP 5' UTR reporter expression; cell-based PrP 5' UTR mRNA reporter, plate reader; inhibition, % (concentration not given with the values); actives 0.35% (n = 340,000); in the data active = inhibition above about 52%; also: 0 = median of the neutral control wells
Mtb bLac sens = beta-lactam sensitization of Mtb H37Rv. inhibition, % at 25 µM. M. tuberculosis H37Rv growth with meropenem, percent inhibition. actives 0.27% (n = 330,000); call rule not given here;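 also: growth measured after seven days incubation then overnight dye step; 0% = bacteria only wells and 100% = bacteria with antibiotic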
Numbers without * were called inactive; ! = a repeat was not active.

Screening CCc1cccc(NC(=O)COC(=O)/C=C/c2cccs2)c1 returned Rv3671c protease -8, UGM FP inh 6, Vc quorum ag 1, FadD28 FP inh 20*, PrP 5UTR inh -15 and Mtb bLac sens 43.
CN(Cc1ccccc1)C(=O)c1ccc2nc([C@@H]3O[C@H](CO)[C@H](O)[C@H](O)[C@H]3O)[nH]c2c1 was read as Vc quorum ag inactive and FadD28 FP inh -1.
`N#Cc1c(N2CCCC(O)C2)nc(N)c2c(N)nc3c(c12)CC(=O)N3C12CC3CC(CC(C3)C1)C2` (stereo not drawn) gave Rv3671c protease -93, UGM FP inh 4, Vc quorum ag 3, FadD28 FP inh 25*, PrP 5UTR inh 6 and Mtb bLac sens inconclusive.
CCOc1cc(C(=O)NC(=S)Nc2cccnc2)cc(OCC)c1OCC was read as Rv3671c protease -3, UGM FP inh -2, Vc quorum ag 0, FadD28 FP inh -1, PrP 5UTR inh 3 and Mtb bLac sens 8.
For CCC(=O)NC(c1cccs1)c1cc([N+](=O)[O-])c2cccnc2c1O (stereo not drawn) the results were Rv3671c protease 15, UGM FP inh -2, Vc quorum ag 96*, FadD28 FP inh 2, PrP 5UTR inh -13 and Mtb bLac sens 5.
Screening COc1ccc(CC(=O)Nc2ccc(N3CCOCC3)cc2)cc1S(=O)(=O)N1CCOCC1 returned Rv3671c protease 3, UGM FP inh 1, Vc quorum ag inactive, FadD28 FP inh 0, PrP 5UTR inh -6 and Mtb bLac sens -3.
COc1ccc(C2CC(=O)Oc3cc(O)ccc32)cc1 (stereo not drawn) was read as Vc quorum ag inactive, FadD28 FP inh -1 and PrP 5UTR inh -19.
`CCN(C(=O)COC(=O)c1cc(Cl)ccc1OC)c1c(N)n(Cc2ccccc2)c(=O)[nH]c1=O` gave Rv3671c protease 0, UGM FP inh 12*, Vc quorum ag inactive, FadD28 FP inh 0, PrP 5UTR inh -8 and Mtb bLac sens 2.
N#Cc1c(N)n(-c2ccc(C(=O)O)cc2)c2nc3ccccc3nc12 was read as Rv3671c protease -21, UGM FP inh 1, Vc quorum ag 0, FadD28 FP inh -4, PrP 5UTR inh -151 and Mtb bLac sens 1.
`CSCCC(NC(=O)c1cccc(C)c1)C(=O)OCC(=O)Nc1c(C)nn(-c2ccccc2)c1C` (stereo not drawn) gave Rv3671c protease 11, UGM FP inh 0, Vc quorum ag inactive, FadD28 FP inh -3, PrP 5UTR inh -11 and Mtb bLac sens -7.
For CN(c1ccccc1)S(=O)(=O)c1ccc(NC(=O)CC(=O)c2ccccc2)cc1 the results were Vc quorum ag inactive, FadD28 FP inh 25* and PrP 5UTR inh -32.
For CC(=O)[C@@]1(O)Cc2c(O)c3c(c(O)c2[C@H](O[C@H]2C[C@H](N)[C@H](O)[C@H](C)O2)C1)C(=O)c1ccccc1C3=O the results were Vc quorum ag -1 and FadD28 FP inh 74*.
Screening Nc1c(S(=O)(=O)O)cc(NC(=O)c2ccccc2)c2c1C(=O)c1ccccc1C2=O returned Rv3671c protease 23, UGM FP inh 1, Vc quorum ag 0, FadD28 FP inh 26*, PrP 5UTR inh 2 and Mtb bLac sens 13.
O=c1[nH]nc(CNc2ccc(C(F)(F)F)cc2)c2ccccc12 was read as Rv3671c protease -4, UGM FP inh 1, Vc quorum ag inactive, FadD28 FP inh -1, PrP 5UTR inh 1 and Mtb bLac sens 4.
For Cc1ccc(C)c(Cn2c(O)c(N=NC(=S)Nc3ccccc3F)c3ccccc32)c1 the results were Rv3671c protease -2, UGM FP inh 1, Vc quorum ag 80*, FadD28 FP inh -2, PrP 5UTR inh 4 and Mtb bLac sens 17.
Screening CC(C)N1CCc2c(sc(NC(=O)c3ccc([N+](=O)[O-])o3)c2C(N)=O)C1 returned Rv3671c protease 4, UGM FP inh 2, Vc quorum ag 0, FadD28 FP inh -4, PrP 5UTR inh 95* and Mtb bLac sens 99.
For Cc1ccccc1SCc1noc(C(=O)NCC2CCCO2)c1C(=O)O (stereo not drawn) the results were Rv3671c protease 5, UGM FP inh 3, Vc quorum ag 0, FadD28 FP inh -3, PrP 5UTR inh -20 and Mtb bLac sens -7.
For Cc1cc(OC(=O)c2ccco2)c2c3c(c(=O)oc2c1)CCC3 the results were Rv3671c protease 17, UGM FP inh -1, Vc quorum ag -2, FadD28 FP inh -1, PrP 5UTR inh -10 and Mtb bLac sens 5.
COC1C(OC(=O)c2ccc(C)[nH]2)C(O)C(Oc2ccc3c(O)c(NC(=O)c4ccc(O)c(CC=C(C)C)c4)c(=O)oc3c2Cl)OC1(C)C (stereo not drawn) was read as Rv3671c protease -20, UGM FP inh 4, Vc quorum ag 0, FadD28 FP inh 20*, PrP 5UTR inh -4 and Mtb bLac sens -5.
Screening COc1cc(OC)c(OC)cc1/C=C/c1cc(C(=O)O)c2ccccc2n1 returned Rv3671c protease -4, UGM FP inh -2, Vc quorum ag -3, FadD28 FP inh 1, PrP 5UTR inh -34 and Mtb bLac sens -6.
`O=C1NC(=S)SC1=Cc1ccc(N(CCCl)CCCl)cc1` gave Vc quorum ag -2, FadD28 FP inh 14* and PrP 5UTR inh -14.
Screening C/C(C/C(C)=C1/SC(=S)NC1=O)=C1\SC(=S)NC1=O returned Vc quorum ag 0, FadD28 FP inh 20* and PrP 5UTR inh -33.
`CCC(=O)NC(NC(=S)Nc1c(C)n(C)n(-c2ccccc2)c1=O)C(Cl)(Cl)Cl` (stereo not drawn) gave Rv3671c protease 12, UGM FP inh 1, Vc quorum ag 0, FadD28 FP inh 1, PrP 5UTR inh -2 and Mtb bLac sens -5.
Screening COc1ccc(-c2csc(Nc3ccc(S(=O)(=O)Nc4cc(C)on4)cc3)n2)cc1 returned Rv3671c protease 7, UGM FP inh 4, Vc quorum ag -2, FadD28 FP inh 10*, PrP 5UTR inh -1 and Mtb bLac sens 19.
For CCOc1ccc(CCNC(=O)COC(=O)Cc2c[nH]c3ccccc23)cc1OCC the results were Rv3671c protease -5, UGM FP inh 2, Vc quorum ag -1, FadD28 FP inh 0, PrP 5UTR inh -20 and Mtb bLac sens -5.
For O=C(Nc1ccccc1OC(F)F)c1ccc(Br)o1 the results were Rv3671c protease 3, UGM FP inh 1, Vc quorum ag 32*, FadD28 FP inh -3, PrP 5UTR inh -9 and Mtb bLac sens 8.
For Cc1ccc2nc(C(=O)O)c(C(=O)O)nc2c1 the results were Rv3671c protease -4, UGM FP inh 0, Vc quorum ag -4, FadD28 FP inh 0, PrP 5UTR inh -17 and Mtb bLac sens 6.
For Cc1csc(N(C(=O)CCNC(=O)c2ccc([N+](=O)[O-])cc2)c2ccccc2)n1 the results were Rv3671c protease -9, UGM FP inh 1, Vc quorum ag 0, FadD28 FP inh 1, PrP 5UTR inh -21 and Mtb bLac sens -1.
For O=C(CN1CCN(Cc2ccc(F)cc2Cl)C1=O)NCCc1ccccc1 the results were Rv3671c protease 2, UGM FP inh 2, Vc quorum ag 0, FadD28 FP inh -1, PrP 5UTR inh -23 and Mtb bLac sens -11.
